Bioassay records from PubChem BioAssay.
The full list was thinned out, with hits kept by preference.
Tg IFNy HTS = inhibitors of Toxoplasma gondii growth with IFN-gamma. AID 1259416. Toxoplasma gondii growth in IFN-gamma-treated host cells; hits give low values. hit rate 3.8% among 69,000. activity change, negative = inhibition, % (no concentration beside the values); in the data active = activity change below about -70%, passing the limit was not always enough;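 also: host cells are HeLa cells infected with Toxoplasma gondii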
Numbers without * were called inactive; ! = not confirmed by another sample.

Screening O=C(Nc1ccc2c(c1)ncn2-c1ccccc1)c1cccs1 returned Tg IFNy HTS -95*.
For COc1ccc2c3c(n(C)c2c1)[C@@H](CO)N(C(C)=O)CC31CCN(C(=O)c2cnccn2)CC1 the results were Tg IFNy HTS 368.
Cc1cccn2c(CC(=O)NCc3ccc4c(c3)CC(C)O4)cnc12 (configuration not stated) was read as Tg IFNy HTS -61.
`CCOc1ccccc1C(=O)NCCc1csc(-c2ccc(Cl)cc2)n1` gave Tg IFNy HTS -80*.
For N#CCN1CC2(CCN(C3CCOC3)CC2)c2ccccc21 (configuration not stated) the results were Tg IFNy HTS 10.
For COc1ccccc1N1CCN(CCCCNS(=O)(=O)c2ccc(C)cc2)CC1 the results were Tg IFNy HTS 24.
For CO[C@H]1CC[C@H]2CCOc3c(C#N)cccc3C(=O)N(C)CC3(CCCCC3)CC(=O)N(C)C[C@H]1O2 the results were Tg IFNy HTS -23.
For CCn1ncnc1-c1c(-c2ccccc2)ncn1CCc1ncccc1C the results were Tg IFNy HTS -36.
`Cc1cccc(CN2C3COCC2CC(OCC2CC2)C3)c1` (configuration not stated) gave Tg IFNy HTS -30.
`CCO[C@H]1COC[C@@H]1NC(=O)c1nnc2nc(C)cc(C)n12` gave Tg IFNy HTS 54.
CN1C[C@@H]2C3(CCN(C(=O)c4ccco4)CC3)CC[C@]2(C(=O)N(C)C)C1 was read as Tg IFNy HTS 2.
COc1ccc(-c2nc3c(s2)CN(S(=O)(=O)c2cccc(C)c2)CC3)cc1OC was read as Tg IFNy HTS -89*.
For Cc1[nH]cnc1-c1nccn1CCC(=O)Nc1ccc(N(C)C)cc1 the results were Tg IFNy HTS 0.
Screening Cc1cccc(-c2c(-c3ccccc3)ncn2CCCn2ccnc2)c1 returned Tg IFNy HTS -18.
COc1cc(=O)[nH]c(SCC(=O)Nc2ccc(Cl)cn2)n1 was read as Tg IFNy HTS -21.
`O=C(NCc1cccnc1-n1ccnc1)c1ccc(-c2ccccc2)[nH]1` gave Tg IFNy HTS -4.
For Cc1n[nH]c(C)c1CCCNC(=O)c1cc(=O)[nH]c2ccccc12 the results were Tg IFNy HTS -2.
`COc1ccc(-c2nc(NCCc3ccc(OC)c(OC)c3)c3ccccc3n2)cc1` gave Tg IFNy HTS -86.
CC(C)C(NC(=O)c1cc(-c2ccncc2)c2cnccc2n1)c1cccs1 (configuration not stated) was read as Tg IFNy HTS -87*.
For COc1ccc2c3c(n(C)c2c1)[C@H](CO)N(C(=O)Cc1ccccn1)CC31CCN(C)CC1 the results were Tg IFNy HTS -1.
COc1ccc(-c2ccnc(SC)n2)cc1 was read as Tg IFNy HTS -82*.
O=c1[nH]c2cc(Cl)c(Cl)c([N+](=O)[O-])c2[nH]c1=O was read as Tg IFNy HTS 17.
Cc1ccc(-c2nc3ccccc3[nH]2)cc1 was read as Tg IFNy HTS -14.
CC(=O)N[C@@H]1c2ccccc2[C@H]2CN(C(=O)c3nc(Cl)sc3C(C)C)C[C@H]21 was read as Tg IFNy HTS 4.
CC(=O)O[C@@H]1CC2C(C)(C)[C@H](O)CC[C@]2(C)C2CC[C@@]3(C)[C@H](c4ccoc4)OC(=O)C4OC43[C@@]21C (some centres not stated) was read as Tg IFNy HTS -71*.
`COc1ccccc1NC(=O)N1C[C@H](O)COC[C@@H]2O[C@@H](CC(=O)N3CCC(Cc4ccccc4)CC3)CC[C@H]21` gave Tg IFNy HTS -75*.
O=S(=O)(N1CCOCC1)N1CCC(c2ccn[nH]2)C1 (configuration not stated) was read as Tg IFNy HTS -1.
Screening C=C1/C(=C\C=C2/CCC[C@]3(C)[C@@H]([C@H](C)/C=C/[C@H](C)C(C)(C)O)CC[C@@H]23)C[C@@H](O)C[C@@H]1O returned Tg IFNy HTS 21.
Screening Cc1cn(-c2cc(NC(=O)c3ccc(C)c(Nc4nccc(-c5cccnc5)n4)c3)cc(C(F)(F)F)c2)cn1 returned Tg IFNy HTS -77*!.
COc1ccc2c(c1)OC1(CCN(C(=O)c3cc4cc(C)ccc4nc3C)CC1)CC2=O was read as Tg IFNy HTS -47.
`CCCN1C[C@H](NC(=O)CCc2cc(Cl)no2)[C@@H](c2ccc(OC)cc2)C1` gave Tg IFNy HTS 14.
`O=C(NCC1CCC(c2[nH]nc3nccnc23)CC1)c1ccccc1F` (configuration not stated) gave Tg IFNy HTS -46.
Cc1cc(Cl)ccc1OCCCC(=O)N1CCN(C)CC1 was read as Tg IFNy HTS 15.
`CN(Cc1cnc(N2CCOCC2)nc1)CC1Cc2ccccc2CN1C` (configuration not stated) gave Tg IFNy HTS -3.
Screening O=C(NCCc1cnc[nH]1)c1ccc(NC(=O)C2CCC2)cc1 returned Tg IFNy HTS 242.
O=C(Cc1ccc(Cl)cc1)NCCc1csc(-c2ccc(C(F)(F)F)cc2)n1 was read as Tg IFNy HTS 426.
Screening C=CCn1c(-c2c(-c3ccccc3)ncn2CCc2cnc[nH]2)nc2ccccc21 returned Tg IFNy HTS -3.
O=C(c1ccc(-c2ccoc2)nc1)N1CCC(CCc2ccccc2)CC1 was read as Tg IFNy HTS -11.
